Test results reported in PubChem BioAssay (NCATS).
Inconclusive results are not listed. Calls of active or inactive are those of the source. Unless noted, calls follow the shape of the dose curve; as a rule, active = well fitted curve in the direction sought with a large enough effect; inconclusive = small, poorly fitted or top-dose-only effect, or another doubt; inactive = no such curve, though single readings can be large; an effect the other way counts as inactive or inconclusive.

Experiments:
[1] = qHTS for Inhibitors of Plasmodium falciparum (GB4) proliferation (AID 504315); also: nearly all actives have a fitted effect of over 50% in size; also: potency is read from the fitted curve at half-maximal effect;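 as to activity change, negative = inhibition: 0% = DMSO vehicle and -100% = 0.29 µM artemisinin control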
How it was run: (§1)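 Erythrocytes infected with P. falciparum line (0.3% parasitemia, 2.5% hematocrit final) incubated with compounds 72 h at 37 °C, 5% CO2; SYBR Green lysis buffer added, fluorescence read next day. Normalized to 0.29 uM artemisinin and DMSO.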

[2] = qHTS for Inhibitors of Plasmodium falciparum (HB3) proliferation (AID 504318); also: nearly all actives have a fitted effect of over 60% in size; also: potency is read from the fitted curve at half-maximal effect;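 as to activity change, negative = inhibition: 0% = DMSO vehicle and -100% = artemisinin control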
How it was run: as §1

[3] = target: Atrial natriuretic peptide receptor 1 (Homo sapiens) (UniProt P16066); assay: Natriuretic polypeptide receptor (hNpr1) antagonism - Pilot CMLD screen (AID 1347052; calls by dose curve;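 also: HEK293 cells with hNpr1 stimulated by hNppA peptide at 0.1 nM; cGMP level read as GloSensor luciferase luminescence after agonist stimulation; series mostly up to about 9.2 µM; % is scaled to controls: 0 for no effect and ±100 for the full control effect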)
[4] = qHTS for Inhibitors of Plasmodium falciparum (7G8) proliferation (AID 504316); also: nearly all actives have a fitted effect of over 65% in size; also: potency is read from the fitted curve at half-maximal effect;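 as to activity change, negative = inhibition: series mostly up to about 6.7 µM; 0% = DMSO vehicle and -100% = 0.29 µM artemisinin full kill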
How it was run: as §1

[5] = qHTS for Inhibitors of Plasmodium falciparum (CP250) proliferation (AID 504320);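 also: plate controls were DMSO vehicle for no effect and 0.29 µM artemisinin control for full effect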
How it was run: as §1

[6] = target: Cytochrome P450 2C9 (Homo sapiens) (UniProt P11712); assay: qHTS Assay for Inhibitors and Substrates of Cytochrome P450 2C9 (AID 883); also: % is scaled to controls: 0 for no effect and ±100 for the full control effect; nearly all actives have a fitted effect of over 60% in size
How it was run: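 10nM CYP2C9 + 100uM Luciferin-H (=KM), 25mM KPO4; cpd 10 min 37C; NADPH regen, 60 min 37C; stop/detect with P450 Glo-Buffer 20 min; luminescence. Norm. to 57uM sulphaphenazole as full inhibition.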

[7] = target: Cytochrome P450 3A4 (Homo sapiens) (UniProt P08684); assay: qHTS Assay for Inhibitors and Substrates of Cytochrome P450 3A4 (AID 884); also: series mostly up to about 57 µM; % is scaled to controls: 0 for no effect and ±100 for the full control effect; nearly all actives have a fitted effect of over 50% in size
How it was run: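 20 nM human CYP3A4 with 25 uM Luciferin-PPXE (at KM) in 200 mM KPO4, preincubated 10 min with compound; NADPH regeneration started a 60 min RT reaction. Luciferin detected by luminescence, normalized to 57 uM ketoconazole as full inhibition.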

[8] = target: Cytochrome P450 2D6 (Homo sapiens) (UniProt P10635); assay: qHTS Assay for Inhibitors and Substrates of Cytochrome P450 2D6 (AID 891);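 also: luciferin methyl ether substrate demethylated by CYP2D6 with NADPH regeneration; % is scaled to controls: 0 for no effect and ±100 for the full control effect; nearly all actives have a fitted effect of over 60% in size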
How it was run: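 Human CYP2D6 (5 nM) with 30 uM Luciferin-ME EGE (at Km) in 100 mM KPO4, compound preincubated 10 min, then NADPH regeneration system for 60 min at room temperature. Luciferin read by luminescence; normalized to 1.43 uM quinidine.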

[9] = target: Cytochrome P450 2C19 (Homo sapiens) (UniProt P33261); assay: qHTS Assay for Inhibitors and Substrates of Cytochrome P450 2C19 (AID 899); also: % is scaled to controls: 0 for no effect and ±100 for the full control effect; nearly all actives have a fitted effect of over 60% in size
How it was run: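 Luminescent read-out of luciferin formed from Luciferin-H EGE (10uM, equal to KM). Enzyme 5nM in 50mM KPO4; compound added, 10 min at 37C, then NADPH regenerating system for 60 min at 37C. Full inhibition defined by 57uM ketoconazole.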

Chain of Atrial natriuretic peptide receptor 1 (Homo sapiens) (P16066 whole entry, looked up): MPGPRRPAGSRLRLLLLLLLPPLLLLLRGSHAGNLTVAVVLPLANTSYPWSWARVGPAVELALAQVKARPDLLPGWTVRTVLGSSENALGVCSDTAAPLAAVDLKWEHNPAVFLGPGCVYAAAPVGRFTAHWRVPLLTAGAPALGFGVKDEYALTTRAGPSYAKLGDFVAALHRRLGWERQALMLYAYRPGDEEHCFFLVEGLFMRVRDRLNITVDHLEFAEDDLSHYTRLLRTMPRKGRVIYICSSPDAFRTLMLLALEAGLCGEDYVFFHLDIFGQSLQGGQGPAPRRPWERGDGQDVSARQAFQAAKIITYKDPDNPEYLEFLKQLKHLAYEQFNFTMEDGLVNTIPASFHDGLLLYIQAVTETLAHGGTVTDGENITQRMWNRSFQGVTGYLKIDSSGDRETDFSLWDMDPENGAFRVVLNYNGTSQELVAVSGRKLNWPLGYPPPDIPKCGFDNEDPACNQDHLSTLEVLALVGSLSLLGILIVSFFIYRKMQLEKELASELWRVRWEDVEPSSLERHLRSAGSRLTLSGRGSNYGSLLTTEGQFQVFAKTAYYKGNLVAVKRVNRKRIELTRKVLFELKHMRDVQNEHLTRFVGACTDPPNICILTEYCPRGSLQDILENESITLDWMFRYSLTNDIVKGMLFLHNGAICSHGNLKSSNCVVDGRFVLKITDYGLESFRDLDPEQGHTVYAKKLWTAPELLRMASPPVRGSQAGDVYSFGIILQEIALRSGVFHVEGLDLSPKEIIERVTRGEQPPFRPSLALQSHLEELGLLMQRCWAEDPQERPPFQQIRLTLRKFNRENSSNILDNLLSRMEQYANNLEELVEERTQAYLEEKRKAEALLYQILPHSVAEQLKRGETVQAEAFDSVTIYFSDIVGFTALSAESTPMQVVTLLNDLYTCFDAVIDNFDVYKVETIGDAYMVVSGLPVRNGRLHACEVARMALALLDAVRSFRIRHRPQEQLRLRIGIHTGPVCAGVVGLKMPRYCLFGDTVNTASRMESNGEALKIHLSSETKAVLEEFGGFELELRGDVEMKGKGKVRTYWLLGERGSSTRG
Chain of Cytochrome P450 2C19 (Homo sapiens) (P33261 whole entry, looked up): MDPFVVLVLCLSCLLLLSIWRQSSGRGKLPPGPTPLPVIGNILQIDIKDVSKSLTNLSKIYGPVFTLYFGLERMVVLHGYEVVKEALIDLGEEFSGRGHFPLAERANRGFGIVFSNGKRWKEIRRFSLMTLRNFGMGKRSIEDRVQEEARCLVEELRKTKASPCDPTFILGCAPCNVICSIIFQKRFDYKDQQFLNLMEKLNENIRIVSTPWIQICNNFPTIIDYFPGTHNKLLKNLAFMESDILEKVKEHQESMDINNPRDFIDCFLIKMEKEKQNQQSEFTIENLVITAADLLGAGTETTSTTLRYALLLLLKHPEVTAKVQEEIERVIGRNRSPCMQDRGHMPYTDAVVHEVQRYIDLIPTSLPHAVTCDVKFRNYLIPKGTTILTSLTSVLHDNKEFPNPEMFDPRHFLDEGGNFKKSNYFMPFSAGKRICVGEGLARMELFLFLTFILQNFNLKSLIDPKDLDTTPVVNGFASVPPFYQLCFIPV
Chain of Cytochrome P450 2C9 (Homo sapiens) (P11712 whole entry, looked up): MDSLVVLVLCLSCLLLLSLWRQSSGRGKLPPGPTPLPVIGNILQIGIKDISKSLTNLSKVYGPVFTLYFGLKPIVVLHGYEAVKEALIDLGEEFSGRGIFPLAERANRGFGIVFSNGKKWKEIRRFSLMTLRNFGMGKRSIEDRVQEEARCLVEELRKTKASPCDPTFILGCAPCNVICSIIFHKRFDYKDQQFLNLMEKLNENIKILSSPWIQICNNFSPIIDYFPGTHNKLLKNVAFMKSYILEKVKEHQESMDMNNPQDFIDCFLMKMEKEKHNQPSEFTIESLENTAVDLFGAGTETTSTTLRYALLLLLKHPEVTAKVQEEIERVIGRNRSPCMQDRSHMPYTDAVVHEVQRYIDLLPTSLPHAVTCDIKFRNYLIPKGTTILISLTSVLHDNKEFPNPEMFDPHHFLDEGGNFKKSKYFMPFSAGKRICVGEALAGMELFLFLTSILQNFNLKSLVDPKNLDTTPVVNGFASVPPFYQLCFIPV
Chain of Cytochrome P450 3A4 (Homo sapiens) (P08684 whole entry, looked up): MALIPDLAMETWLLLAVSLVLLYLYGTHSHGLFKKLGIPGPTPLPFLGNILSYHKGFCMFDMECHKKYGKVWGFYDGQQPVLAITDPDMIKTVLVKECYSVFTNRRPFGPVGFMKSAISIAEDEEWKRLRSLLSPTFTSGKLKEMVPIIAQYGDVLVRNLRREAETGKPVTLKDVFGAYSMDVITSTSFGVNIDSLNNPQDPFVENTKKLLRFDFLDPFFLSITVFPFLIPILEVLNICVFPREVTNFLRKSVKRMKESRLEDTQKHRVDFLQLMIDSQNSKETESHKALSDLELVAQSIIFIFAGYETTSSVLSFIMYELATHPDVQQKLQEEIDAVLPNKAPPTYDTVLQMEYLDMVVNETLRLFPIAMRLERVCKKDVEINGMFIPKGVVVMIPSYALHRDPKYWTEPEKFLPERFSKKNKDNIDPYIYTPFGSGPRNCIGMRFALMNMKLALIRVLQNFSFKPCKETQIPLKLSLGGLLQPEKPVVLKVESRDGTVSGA
Chain of Cytochrome P450 2D6 (Homo sapiens) (P10635 whole entry, looked up): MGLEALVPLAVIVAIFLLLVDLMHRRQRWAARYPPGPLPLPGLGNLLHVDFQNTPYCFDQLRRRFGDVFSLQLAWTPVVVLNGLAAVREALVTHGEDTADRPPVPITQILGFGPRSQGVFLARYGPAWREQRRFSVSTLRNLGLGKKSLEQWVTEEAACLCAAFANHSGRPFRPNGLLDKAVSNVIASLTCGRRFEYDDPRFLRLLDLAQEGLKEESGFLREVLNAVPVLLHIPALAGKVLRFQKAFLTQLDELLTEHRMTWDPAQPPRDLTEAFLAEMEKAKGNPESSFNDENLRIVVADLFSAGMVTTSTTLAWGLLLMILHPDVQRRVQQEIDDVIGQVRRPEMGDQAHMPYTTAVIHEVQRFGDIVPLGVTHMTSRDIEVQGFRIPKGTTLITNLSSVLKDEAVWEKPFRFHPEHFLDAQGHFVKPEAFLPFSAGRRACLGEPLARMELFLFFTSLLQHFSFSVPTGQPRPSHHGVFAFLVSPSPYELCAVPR

C=CCCC1(C(=O)c2ccccc2)C(=O)C(CC=C(C)C)=C(OC)C(CC=C(C)C)(CCC=C(C)C)C1=O (centres undefined)
inactive: Potency [3]
active: Potency [1] 1.69 µM | Potency [2] 1.69 µM

CC(C)(C)OC(=O)N1CCC[C@@H]1C(O)(c1ccccc1)c1ccccc1
inactive: Potency [1] | Potency [4] | Potency [5] | Potency [3]

CC(C)=CCN1C(=O)[C@@]2(CC(C)=C[C@@H](COCc3ccccc3)O2)c2ccccc21
active: Potency [4] 1.9 µM
inactive: Potency [1] | Potency [5] | Potency [3]

COCCN1C(=O)NC(CCc2ccccc2)C(C(C)=O)=C1C (centres undefined)
inactive: Potency [1] | Potency [4] | Potency [5] | Potency [3]

CC1(OC(=O)C2CCCC2)C(=O)C=C2C=C(c3ccsc3)N(C3CCCCC3)C=C2C1=O (centres undefined)
inactive: Potency [1] | Potency [4] | Potency [5] | Potency [3]

CCOC(=O)C1=CN(CCNC(=O)OC(C)(C)C)C(=O)NC1c1ccccc1 (centres undefined)
inactive: Potency [1] | Potency [2] | Potency [3]

COc1ccc2c3c(c(=O)oc2c1)[C@H]1O[C@](CCCCN2C(=O)c4ccccc4C2=O)(Cc2cc(OC)c(OC)cc21)O3
active: Potency [1] 2.69 µM | Potency [2] 1.51 µM
inactive: Potency [3]

CCOC(=O)CCN1C(=O)[C@@H]2[C@H]3[C@H](O)[C@H](O)CC(=NNC(=O)OCc4ccc(OC)cc4)[C@@H]3CC[C@H]2C1=O
inactive: Potency [1] | Potency [4] | Potency [5] | Potency [3]

CCc1cc2c(nc1CC)CCN(CCC(C)=NOC[C@@H](O)COCc1ccco1)C2
inactive: Potency [1] | Potency [5] | Potency [3]
active: Potency [4] 1.51 µM

COc1cc(CO[C@H]2C=C[C@@H](c3ccccc3)O[C@H]2CO)cc(OC)c1
inactive: Potency [1] | Potency [4] | Potency [5] | Potency [3]

COC(=O)[C@]1(CC=Cc2ccccc2)C=C[C@@H](C)[C@H](c2ccccc2Br)N1C(=O)C(F)(F)F
active: Potency [1] 1.69 µM | Potency [2] 1.9 µM
inactive: Potency [3]

COCCN1C(=O)N[C@@H](c2cccc(C(F)(F)F)c2)[C@H](C(C)=O)[C@H]1C
inactive: Potency [1] | Potency [4] | Potency [5] | Potency [3]

C=CCC(O)(C#Cc1ccccc1)c1ccccc1 (centres undefined)
inactive: Potency [1] | Potency [2] | Potency [5] | Potency [3]

COc1ccc(O[C@H]2C=C[C@@H](c3ccccc3)O[C@H]2COC(=O)CCC(C)=NO[C@H](C)c2cn([C@@H]3COC[C@@H]3O)nn2)cc1
inactive: Potency [1] | Potency [5] | Potency [3]

CC1=CC[C@@H](COc2ccccc2)O[C@@]2(C1)C(=O)N(CC1CC1)c1ccccc12
inactive: Potency [1] | Potency [5] | Potency [3]

CC(C)[C@@H](OCc1ccccc1)[C@H](C)C=NOC[C@@H](C)[C@H](OCc1ccccc1)C(C)C
inactive: Potency [1] | Potency [2] | Potency [5] | Potency [3]

C[C@H](NC(=O)N1CCc2nc(-c3ccccc3)c3c(c2C1)CO[C@@H](C)C3)c1ccccc1
inactive: Potency [1] | Potency [5] | Potency [3]

O=C1CCCC2=C1[C@H]1O[C@](c3ccsc3)(Cc3c1ccc1ccccc31)O2
inactive: Potency [1] | Potency [2] | Potency [5] | Potency [3]

COc1cc([C@@H](NC(=O)C(F)(F)F)C2CCCCC=C2c2ccccc2)cc(OC)c1OC (some centres undefined)
inactive: Potency [1] | Potency [5] | Potency [3]

Cc1c(O)ccc2c1OCO2
inactive: activity change, negative = inhibition [6] -0.37% [at 11.4 µM] | activity change, negative = inhibition [7] -25.6% [at 11.4 µM] | activity change, negative = inhibition [8] -1.17% [at 11.4 µM] | activity, negative = inhibition [9] 39.4% [at 11.4 µM] | Potency [1] | Potency [2] | Potency [5] | Potency [3]

CCN1C(=NCc2ccccc2)N[C@@H](c2ccccc2)[C@H](C(=O)OC)[C@H]1C
inactive: Potency [1] | Potency [2] | Potency [5] | Potency [3]

CCN1C(=O)[C@@H]2[C@H]3[C@H](O)[C@H](O)CC(=NNC(=O)OCc4ccccc4)[C@@H]3CC[C@H]2C1=O
inactive: Potency [1] | Potency [2] | Potency [5] | Potency [3]

CCc1cc2c(nc1CC)CCN(CCC(C)=NO[C@@H]1O[C@H](COC(C)=O)[C@@H](OC(C)=O)[C@H](OC(C)=O)[C@@H]1OC(C)=O)C2
inactive: Potency [1] | Potency [5] | Potency [3]

COc1cccc([C@@H]2Oc3ccc(Br)cc3C(=O)[C@@H]2O)c1
inactive: Potency [1] | Potency [2] | Potency [5] | Potency [3]

COc1ccc2c(c1)O[C@@H](c1ccc3c(c1)OCO3)[C@H](OC(=O)NCCOc1ccccc1)C2=O
inactive: Potency [1] | Potency [5] | Potency [3]

COc1ccc([C@]23Cc4ccccc4[C@H](O2)c2c(cc(-c4ccccc4)oc2=O)O3)cc1
inactive: Potency [1] | Potency [2] | Potency [5] | Potency [3]

CC(=O)O[C@@H]1C(CO[Si](C)(C)C(C)(C)C)=C(Br)C(=O)[C@@H]2O[C@]12C
inactive: Potency [1] | Potency [2] | Potency [5] | Potency [3]

CCC12C=C(C=Cc3ccccc3)C(CC)(C1)C(c1ccccc1)CC2=O (centres undefined)
inactive: Potency [1] | Potency [2] | Potency [5] | Potency [3]

COc1cccc([C@H]2Oc3ccc(OC)cc3C(=NO[C@H](C)CN3CCCc4nc(C)c(C)cc43)[C@H]2O)c1
inactive: Potency [1] | Potency [2] | Potency [5] | Potency [3]

O=C1[C@H]2[C@@H]3[C@@H](O)[C@H](O)CC(=NOCc4ccccc4)[C@@H]3CC[C@H]2C(=O)N1Cc1ccc2c(c1)OCO2
inactive: Potency [1] | Potency [2] | Potency [5] | Potency [3]
